Pf growth 48h – inhibits P. falciparum growth in the first generation, 48 h | AID 504832 | actives 5.9% (n = 310,000) | Potency, µM (titrated, usually from 28.7 µM), for the others: top-dose activity change, negative = inhibition, hits mostly inhibitors | P. falciparum luciferase growth in erythrocytes, 48 h; active = well fitted inhibition curve with a large enough effect; inconclusive = small, poorly fitted or top-dose-only effect, or another doubt; inactive = no such curve, though single readings can be large or run the other way; note: potency is the fitted concentration of half-maximal effect; % is set by controls: 0 for no effect and ±100 for the full control effect
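Luminescence readout; reporter = integrated firefly luciferase in P. falciparum. RBC culture at 2% hematocrit, 0.1% parasitemia final, 37 C/5% CO2; decreased signal taken as growth inhibition.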
Pf growth 96h – P. falciparum growth inhibition at 96 hour, primary screen for plastid delayed-death inhibitors | Potency, µM (doses to about 28.7 µM), for inactives: top-dose activity change, negative = inhibition, actives largely listed as inhibitors | actives 6.9% (n = 320,000) | P. falciparum luciferase reporter growth, 96 h | AID 504834; active = well fitted inhibition curve with a large enough effect; inconclusive = small, poorly fitted or top-dose-only effect, or another doubt; inactive = no such curve, though single readings can be large or run the other way; note: potency is the fitted concentration of half-maximal effect; % is set by controls: 0 for no effect and ±100 for the full control effect
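Plates of compound plus infected erythrocytes (2% hematocrit, 0.05% parasitemia final) incubate 96 hours, 37 C, 5% CO2. Detection reagent added; reduced luminescence from the parasites' luciferase reporter flags inhibition.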
SARS PLP yeast – blocks SARS-CoV papain-like protease in a yeast assay. S. cerevisiae expressing SARS-CoV PLpro, growth rescue. Potency, µM (doses to about 32.9 µM), without a hit: at the highest dose activity, positive = growth rescue, actives largely listed as activators. actives 0.19% (n = 330,000). AID 485353; note: potency is the fitted concentration of half-maximal effect; 0% is about no effect; nearly all actives have a fitted effect of over 55% in size
CHX counter – counter-screen hit for Shiga toxin inhibitors, cycloheximide; cell reporter, cycloheximide protein synthesis inhibition counterscreen; max response, %; actives 12% (n = 300,000); AID 2314; in the data active = max response mostly above about 13%, no sharp cut-off; inactive = mostly below about 14%; note: read at 38.3 µM for the half of the compounds with a filed dose; 0% is about no effect
NS1 inh – blocks influenza NS1 protein function. Potency, µM (highest dose often 46.1 µM), inactives show at the highest dose activity, positive = more growth. actives 0.4% (n = 270,000). AID 2326; note: potency is the fitted concentration of half-maximal effect; actives are rising curves; nearly all actives have a fitted effect of over 50% in size
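A cell-based growth assay was used: compounds that relieve NS1-induced slow growth of budding yeast raise OD600. Assay medium was yeast nitrogen base with ammonium sulphate and -URA supplement, pH 6.0, with 2% galactose.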
Shiga inhibitor – inhibitors of Shiga toxin in Vero cells. Vero cells, Shiga toxin protein synthesis inhibition reporter. inhibition, % at 38.7 µM. actives 9.2% (n = 290,000). AID 2315; in the data active = inhibition mostly above about 28%, no sharp cut-off; inactive = mostly below about 43%; note: 0% is about no effect
The depositor's hits bear a star; ? = inconclusive; · = no result given. Only some compounds are listed: those with a hit (about 21% of all), similar ones and a draw of the others. Unless noted, calls come from the whole dose curve.

SMILES	Pf growth 48h	Pf growth 96h	SARS PLP yeast	CHX counter	NS1 inh	Shiga inhibitor
O=C(N/N=C/C=C\c1ccco1)c1ccccn1	45%	47%	-1%	24*	3%	40
Cc1ccccc1C(=O)NC(=S)N(C)C1CCCCC1	15µM*	?	1%	26*	-3%	31*
CCOC(=O)c1cc2oc(C(c3nnnn3C3CCCCC3)N3CCOCC3)cc2[nH]1 (stereo not drawn)	9.3µM*	9.3µM*	-22%	-1	-36%	0
COc1ccc(N2C(=O)c3ccccc3NC2(C)C)cc1	219%	?	-1%	15	·	73*
CCn1cc(Br)c(-c2nc3ccccc3c(=O)n2N)n1	50%	25%	·	27*	-20%	75*
O=C(NC1CCCCCCC1)c1ccc2c(c1)N(Cc1ccc(F)cc1)C(=O)CS2=O (stereo not drawn)	12µM*	?	12%	1	0%	-12
Cn1cc(C(=O)Nc2ccccn2)c(=O)c2ccccc21	159%	?	1%	20*	2%	47*
COc1ccc(/C=C/C(=O)OCC(=O)NCc2ccco2)c(OC)c1	22%	27%	0%	6	·	3
COc1cc(C(CC(=O)N2CCOCC2)c2c(OC)cc(OC)c3ccc(=O)oc23)cc(OC)c1OC (stereo not drawn)	?	?	4%	-4	-2%	21
Nc1nc2c(c(=O)[nH]1)N[C@H](CCNc1ccc(C(=O)O)cc1)CN2	·	·	·	·	0%	·
COc1ccc(/C=C/C(=O)Oc2ccc(/C=N\NC(=O)c3ccc(F)cc3)cc2)cc1	2%	0%	13%	-4	9%	4
C=CCNC(=O)/C(C#N)=C/c1c(C)nn(-c2ccc(Cl)cc2)c1Cl	-17%	?	-33%	-1	5%	-10
N#Cc1nc(-c2ccco2)oc1NCc1ccc(F)cc1	19%	·	-17%	12	-82%	34
CCOC(=O)c1sc(C)c2c1NC(C)(c1ccccc1)NC2=O (stereo not drawn)	?	?	10%	-3	-1%	37
COc1cccc2sc(Nc3nc(-c4ccccn4)cs3)nc12	0.47µM*	?	-43%	75*	-110%	105*
c1ccc(CC(Nc2ccccn2)c2ccccc2)cc1 (stereo not drawn)	?	15µM*	7%	18*	·	15
CCOC(=O)C1CCN(c2ncnc3nc[nH]c23)CC1	?	?	10%	-6	-4%	-11
COc1c(Cl)cc(Cl)cc1/C=C/C(=O)c1ccc(NC(=O)c2cccs2)cc1	5.2µM*	-12%	1%	30*	8%	40*
Cc1ccccc1C=O	6%	-28%	-3%	·	·	·
COc1ccc(N(CC(=O)N2CCCC2)S(=O)(=O)c2ccc(NC(C)=O)cc2)cc1	-10%	13%	11%	-2	2%	-8
Cc1nn(-c2ccccc2)c(Cl)c1/C=N/Nc1nc2ccccc2[nH]1	0.74µM*	0.74µM*	-8%	39*	2%	146*
O=C(CSc1ccc(-c2ccccn2)nn1)NC1CCCCC1	11%	?	24%	14	·	25
COC(=O)c1cc(C(=O)NCc2ccc3c(c2)OCO3)cc([N+](=O)[O-])c1	0%	?	3%	-4	-15%	·
O=C(Nc1cccc(Cl)c1)N(Cc1nc2ccccc2c(=O)[nH]1)C1CCCC1	-8%	4%	-6%	10	-2%	22
COC(=O)c1cc(S(=O)(=O)NCC2CCN(CCc3cccs3)CC2)c[nH]1	2%	?	-2%	-1	16%	-4
SMILES	Pf growth 48h	Pf growth 96h	SARS PLP yeast	CHX counter	NS1 inh	Shiga inhibitor
CC(C)(C)n1ncc2c(=O)n(CC(=O)N3CCN(c4ccccc4)CC3)cnc21	-14%	20%	3%	2	-7%	-5
CNc1nc(-c2ccc(Cl)cc2)cs1	83%	18%	-4%	27*	-47%	76*
COc1ccc(CNC(=S)Nc2cccc(F)c2)cc1	-25%	0%	21%	12*	?	28*
Cc1ccccc1CSc1nnc(-c2cnccn2)n1C	48%	55%	-1%	31*	-4%	57*
CN1C(=O)C(=O)N(CC(=O)N2CCc3ccccc32)C1=O	·	?	4%	6	8%	44
O=C(O)c1ccc(S(=O)(=O)N2CCc3ccccc3C2)cc1	-9%	9.3µM*	3%	-1	-15%	-15
CC(=O)Oc1ccc(-c2nc(-c3cccnc3)no2)cc1	121%	30%	-7%	39*	-19%	41*
COc1ccc(CNC(=O)CN(CC2CCCO2)C(=O)CNS(=O)(=O)c2ccc(F)cc2)cc1 (stereo not drawn)	-2%	10µM*	-34%	-4	-8%	10
Cc1ccccc1OCc1nnc(SCC(=O)NCc2ccccc2)n1C	-18%	·	-1%	-3	-15%	-11
COc1ccc(OC)c(NC(=O)CSc2nnc(CNC(=O)c3ccco3)o2)c1	·	2.6µM*	-2%	-3	4%	4
Cc1cc(-c2nnc(CCC(=O)NCc3cccc(C(F)(F)F)c3)o2)no1	-20%	?	1%	21*	-16%	29
Cc1ccc(-n2nnnc2SCC(=O)Nc2ccccc2N2CCCCC2)cc1C	2.3µM*	?	9%	8	-31%	34
CCN(CCCNS(=O)(=O)c1cc(-c2cc(C)no2)ccc1C)Cc1ccccc1	?	-16%	-1%	11	6%	-4
O=C(c1ccc(N2CCCCS2(=O)=O)cc1)N1CCN(c2ccccc2F)CC1	?	11%	0%	10	-4%	-3
COc1ccccc1C(=O)NC(=S)NNC(=O)c1sc2ccccc2c1Cl	26%	?	-27%	13	25%	3
O=C1C(c2c(O)[nH]c3ccccc23)=Nc2ccccc21	·	·	-6%	18	·	36
COc1ccccc1NC(=O)CN1CCN(CC(=O)Nc2ccc(F)cc2F)CC1	28%	4.1µM*	0%	32*	-2%	92*
COc1cccc(C2=NN(C(=O)c3ccco3)C(O)(C(F)(F)F)C2)c1 (stereo not drawn)	4.1µM*	-22%	-2%	22	2%	4
O=C1C2C3C=CC(CO)(O3)C2C(=O)N1c1ccccc1-c1ccccc1 (stereo not drawn)	?	5.9µM*	-20%	-5	-73%	-1
